Compound activity deposited in PubChem BioAssay by National Center for Advancing Translational Sciences (NCATS).
Rows were chosen to be rich in hits. Some 5.8% of all compounds tested hit in one or more screens of this group.
FLuc inh – inhibitors of firefly luciferase. P08659. purified firefly luciferase, luminescence, 8 min. Potency, µM (top dose mostly 57.1 µM), without a hit: at the highest dose activity change, negative = inhibition, usual class: inhibitors. hit rate 2.2% among 72,000; further: on the % scale 0 is the no-effect control and ±100 the full control effect; nearly all actives have a fitted effect of over 40% in size
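Compounds were tested as concentration series (qHTS) against purified P. pyralis luciferase with luciferin and 10 uM ATP in 50 mM imidazole pH 7.2, 50 mM KCl, 7 mM MgCl2, 0.01% Tween 20, 0.05% BSA. Luminescence was read after 8 min at ambient temperature.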
Bst PK mod – modulators of Bacillus stearothermophilus pyruvate kinase | purified pyruvate kinase, luminescence ATP production; ribose 5-phosphate activator present at AC10 | Potency, µM | hit rate 1.2% among 51,000; in the data active means potency below about 11 µM; inconclusive means mostly about 12 µM to 25 µM;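 the screen sought inhibitors and activators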;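 further: scaled between full activation by ribose 5 phosphate and full inhibition by luteolin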
HEK293 cAMP cs – raises cAMP in parental HEK293 cells, TSHR agonist counter-screen. parental HEK293 CNG cAMP sensor, membrane potential fluorescence. Potency, µM (series often up to 57.1 µM), for the others: at the highest dose activation, actives largely listed as activators. hit rate 2.5% among 73,000; further: % of control where 0% means no effect; nearly all actives have a fitted effect of over 55% in size
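Parental HEK 293 cells stably expressing a cAMP-gated CNG channel were loaded with membrane potential dye containing 100 uM RO 20-1724 for 60 min. Compound added for 30 min; depolarization read as fluorescence intensity at 590 nm.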
GBA mod – alters purified human glucocerebrosidase activity; P04062; purified enzyme, resorufin glucoside fluorescence (screen aimed at inhibitors), 20 min; Potency, µM; hit rate 1.1% among 48,000; AID 360; in the data active means potency below about 15 µM; inconclusive means mostly about 16 µM to 33 µM;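 further: the screen sought inhibitors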
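Wild-type enzyme at 0.2 nM final in 50mM citric acid/KH2PO4, 10mM sodium taurocholate, 0.01% tween-20, pH 5.9, with resorufin beta-D-glucopyranoside at 30 uM final. Compounds titrated, 20 min at RT, red fluorescence read; AC50 from titration.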
TSHR agonist – TSH receptor (human) agonism; P16473; HEK293-CNG-TSHR cells (CNG channel as cAMP sensor), membrane potential dye, cAMP; Potency, µM (series often up to 57.1 µM), without a hit: at the top dose activation, most hits filed as activators; hit rate 0.48% among 73,000; AID 926; active means well fitted activation curve with a large enough effect in the main read-out, with a control signal flat, not every such curve was filed as active; inconclusive means small, poorly fitted or top-dose-only effect, or a change in a side signal; inactive means no such curve, though single readings can be large or run the other way; % of control where 0% means no effect;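 further: the control signal comes from parental cells without the receptor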
Target sequence (P16473 whole entry, looked up): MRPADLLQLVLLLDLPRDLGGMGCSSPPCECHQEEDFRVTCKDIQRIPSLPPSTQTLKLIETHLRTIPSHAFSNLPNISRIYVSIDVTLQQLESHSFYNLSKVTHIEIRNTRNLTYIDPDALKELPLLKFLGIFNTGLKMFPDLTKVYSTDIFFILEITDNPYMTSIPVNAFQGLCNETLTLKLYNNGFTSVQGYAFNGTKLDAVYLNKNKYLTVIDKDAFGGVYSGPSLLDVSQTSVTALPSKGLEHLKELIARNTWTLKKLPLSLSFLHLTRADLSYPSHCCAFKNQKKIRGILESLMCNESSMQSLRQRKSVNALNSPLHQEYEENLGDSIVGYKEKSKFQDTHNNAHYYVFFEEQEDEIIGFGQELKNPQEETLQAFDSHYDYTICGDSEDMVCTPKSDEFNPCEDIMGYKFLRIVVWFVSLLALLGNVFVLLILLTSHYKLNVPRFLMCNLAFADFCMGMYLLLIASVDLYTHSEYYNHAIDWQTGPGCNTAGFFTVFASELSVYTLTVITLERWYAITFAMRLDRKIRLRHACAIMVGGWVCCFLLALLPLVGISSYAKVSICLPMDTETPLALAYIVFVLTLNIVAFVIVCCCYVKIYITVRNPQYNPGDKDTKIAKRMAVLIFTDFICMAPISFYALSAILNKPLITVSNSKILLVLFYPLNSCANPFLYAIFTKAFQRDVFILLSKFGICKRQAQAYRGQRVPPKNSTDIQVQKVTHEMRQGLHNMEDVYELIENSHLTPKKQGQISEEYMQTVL
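HEK 293 cells stably expressing TSHR and a modified CNG channel, with CNG-only parental cells as counterscreen, were preloaded 60 min at room temperature with membrane potential dye containing 100 uM RO 20-1724. Compound exposure was 30 min, and depolarization was read as fluorescence at 590 nm.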
The depositor's hits bear a star; i = inactive; ? = inconclusive; · = not tested or not shown; [ ] = dose if it differs, or a comment. Unless noted, the call rests on the fitted dose curve; in most records, active means well fitted curve in the direction sought with a large enough effect; inconclusive means small, poorly fitted or top-dose-only effect, or another doubt; inactive means no such curve, though single readings can be large; an effect the other way counts as inactive or inconclusive. Potency means the concentration at half of the fitted maximal effect.

SMILES	FLuc inh	Bst PK mod	HEK293 cAMP cs	GBA mod	TSHR agonist
COC(=O)[C@@]1(Cc2ccc(OC)cc2)[C@H]2c3cc(C(=O)N(C)C)n(CCSCCO)c3C[C@H]2CN1C(=O)c1ccccc1	·	·	22%	·	24%
O=c1c(-c2cccs2)nc2cncnc2n1Cc1ccccc1	1%[11.4 µM]	·	-4%	·	2%
CC(C)(C)C(=O)COC(=O)c1cccc(NC(=O)c2ccco2)c1	-4%	>57	-6%	>77	2%
COC(=O)[C@@]1(Cc2ccccc2)[C@H]2c3cc(C(=O)N(C)C)n(Cc4ccc(S(C)(=O)=O)cc4)c3C[C@H]2CN1C(=O)c1ccccc1	·	·	16µM*	·	?
CC(=O)C(Sc1nn(C)c(=S)s1)C(=O)Nc1ccccc1 (stereo not given)	-6%	>57	20µM*	·	?
COc1ccccc1N1CCN(C(=O)CSc2nc(C)c(Cc3ccccc3)c(=O)[nH]2)CC1	0%	>57	25µM*	>77	?
O=C(NC1CC2CCCC(C1)N2C1CC1)NC12CC3CC(CC(C3)C1)C2 (stereo not given)	-32%	>57	6%	10*	5%
CN(C)c1ccc(-c2cncnc2N(C)Cc2ccco2)cc1	0%[2.29 µM]	·	-3%	·	·
O=C(NC1CC2CCC(C1)N2C(=O)NC1CCCCC1)NC12CC3CC(CC(C3)C1)C2 (stereo not given)	1%	>57	3%	>77	-5%
COc1ccc(O[C@H]2C=C[C@@H](c3ccccc3)O[C@H]2CO/N=C(/C)CCC(=O)OC[C@@H]2O[C@H](C#Cc3ccccc3)C=C[C@@H]2Oc2ccc(C)cc2)cc1	0%[11.4 µM]	·	1%[11.4 µM]	·	10%[11.4 µM]
COc1ccccc1CNC(=O)CCC(=O)Nc1nnc(C)s1	-6%	?	-3%	>77	10%
CC(=O)NC(CC(C)C)C(=O)NC(Cc1ccccc1)C(N)=O (stereo not given)	3%	>57	-5%	>77	-2%
CN(C)C(=O)c1ccc(-c2cc(NCc3ccccc3)ncn2)cc1	4%[2.29 µM]	·	5%	·	6%
COC(=O)c1nnn(-c2nonc2N)c1CSc1ccccn1	1%	·	32µM*	>77	?
Cc1ccc(S(=O)(=O)/C=C\C#N)cc1	-7%	·	-14%	·	11%
COc1ccc2cccc(N3CCN(CCNC(=O)c4ccc(F)cc4)CC3)c2c1	0%	·	13%	·	20%
O=c1onc2cnc3ccccc3n12	-1%	·	2%	·	13%
CCOC(=O)c1c(C)nc2c3ccccc3ccn12	10µM*	6.9*	23%	>77	17%
Cc1ccc(S(=O)(=O)n2ccnc2)cc1C	3%	·	20µM*	·	?
O=S(=O)(NCc1ccccn1)c1cccc2cccnc12	3%	·	16%	·	4%
Oc1[nH]c2ccccc2c1C=Nc1ccc2c(c1)OCCO2	4µM*	3.2*	0%	?	-16%
COc1ccc(-c2cc(C(=O)N3CCCc4ccccc43)no2)cc1	16µM*	i	20µM*	>77	?
Cc1ccc(C)c(N2CCN(C(=O)CCCn3c(=S)[nH]c4cc5c(cc4c3=O)OCO5)CC2)c1	-2%	>57	?	15*	?
NCCCCCc1nnc(SCc2cccc(Cl)c2)o1	2%	>57	18%	i	1%
CC(=O)[C@H]([C@@H](c1ccccc1)N1CCOCC1)N1CCOCC1	2%[11.4 µM]	·	12%[11.4 µM]	·	4%[11.4 µM]
SMILES	FLuc inh	Bst PK mod	HEK293 cAMP cs	GBA mod	TSHR agonist
Cc1cccc(-n2ncc3c(NCc4cccs4)ncnc32)c1	?	·	2%	14*	-3%
Cc1ccc2[nH]c(-c3ccccc3)cc(=O)c2c1	5µM*	·	22%[11.4 µM]	·	21%[11.4 µM]
CSCSC1=C(C#N)C(c2ccc(Cl)cc2)C(C(C)=O)=C(C)N1 (stereo not given)	1%	·	25µM*	·	?
CCOCCCNC(=O)c1ccc2c(c1)ncn2C1CCCC1	-8%	>57	-1%	>77	-2%
NC([N-]/N=C/c1ccccn1)=[S]=[Fe].O=S(=O)(O)O	1%[11.4 µM]	·	-4%[11.4 µM]	·	3%[11.4 µM]
CCc1nnc(NC(=O)CSc2nnc(-c3ccoc3C)n2CC(C)C)s1	?	>57	-21%	>77	-8%
C[C@@H]1C=C[C@](Cc2ccccc2)(C(=O)NCCc2c[nH]c3ccccc23)N1C(=O)c1ccccc1	·	·	2.5µM*	·	?
N#Cc1cc2c(nc1SCc1cccnc1)CCCCC2	1%	>57	10µM*	>77	?
O=C(COC(=O)C1CCCCC1C(=O)N1CCc2ccccc21)NCc1ccco1 (stereo not given)	0%	>57	20µM*	·	?
C[C@@]1(O)CCOC(=O)C1	-2%[25.5 µM]	·	8%[25.6 µM]	·	-4%[25.6 µM]
CN1CCN(S(=O)(=O)c2ccc(NC(=O)c3ccc(F)cc3)cc2)CC1	2%	>57	7%	14*	-1%
CCCCNc1nc(C)nc2c1nc(-c1ccccc1)n2CC1CCCN1CC (stereo not given)	·	·	16µM*	·	?
Cn1cccc1C(=O)N1CCC2(CC1)CCN(c1ccc(-c3ccccc3)cc1)CC2	-1%[11.4 µM]	·	-10%	·	·
NS(=O)(=O)c1ccc(CCNC(=O)NC2(C(F)(F)F)Oc3ccccc3O2)cc1	1%	>57	7%	14*	-4%
